Compound activity: PubChem BioAssay, National Center for Advancing Translational Sciences (NCATS)
This is one part of a sample in which hits are shown more often than they occur.
Pf Dd2 growth: inhibitors of Plasmodium falciparum Dd2 growth; 120,000 compounds, 4.3% hits; P. falciparum Dd2 growth, SYBR Green, 72 h; AID 1347417; Potency, µM (highest dose often 28.9 µM), for the others: at the top dose activity, negative = inhibition, hits mostly inhibitors; active = well fitted inhibition curve with a large enough effect;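 note: plate controls were DMSO vehicle for no effect and reference drug for full effect; nearly all actives have a fitted effect of over 65% in size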
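Infected erythrocytes (Dd2, 0.3% parasitemia, 2.5% hematocrit final) are added to compound in RPMI-1640/Albumax II medium, grown 72 h at 37C in low oxygen, then lysed with saponin/Triton-X containing SYBR Green and read by fluorescence.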
Active calls of the source: *; i = inactive; [ ] = another dose, or the depositor's remark. Potency is the fitted concentration of half-maximal effect.

SMILES	Pf Dd2 growth
CC1=C[C@@H](CO)[C@H](C(C)C)C[C@H]1CC(=O)N1CCN(c2ccccn2)CC1	i
C#CCNC(=O)c1nc(-c2cccnc2)c2ccccn12	i
COCCNc1nc2cc(-c3nc(-c4cccnn4)no3)ccc2n1C	6.3µM*
CN(Cc1ccc(F)cc1)c1ccc2ncc(Nc3ccnc(N4CCOCC4)c3)n2n1	4µM*
C#CCNC(=O)[C@H]1O[C@H](CCN2CCOCC2)CC[C@@H]1O	13%[44.1 µM]
COc1ccc(N2Cc3c(NCC(C)C)ncnc3N(C)CC2=O)cc1	4%
CC(C)Cn1cc2c3c(cccc31)CNCC2	-15%
Cc1nc2ccc(C(=O)N3CC[C@](C)(O)[C@@H](O)C3)cc2nc1C	5%
CN1C(=O)c2ccccc2Sc2ccc(NC(=O)Nc3ccccc3F)cc21	-14%
CC(C)CCN1CC2(C1)NC(=O)c1ccccc1O2	-16%[44.1 µM]
c1ccc(CN2CCC(Oc3nccnc3N3CCc4ccccc43)C2)nc1 (stereo not drawn)	4µM*
Cn1c(=O)c2ccnn2c2ccc(C(=O)Nc3ccc(N4CCOCC4)cc3)cc21	i
CCOc1cc(=O)n2c(c1C(=O)NCc1ccc(C)c(C)c1)CCCCC2	-7%
Cc1n[nH]c(C)c1S(=O)(=O)N(CC(=O)NC(C)c1ccccc1)c1ccc(C(C)C)cc1 (stereo not drawn)	-16%
COCCN1CCCN(C(=O)c2ccoc2)c2ccccc21	-24%
O=C(NCC1CN(C(=O)CCc2ccccc2)CC12CN(c1ccccc1)C2)c1ccccc1 (stereo not drawn)	i
O=C(c1ccccc1Cl)N1CCC2(CC1)CCN(Cc1cccs1)c1ccccc1O2	10µM*
CCCn1ccc2oc(C)c(C(=O)N3CCN(c4ccc(F)cc4)CC3)c2c1=O	-13%
Cc1ccccc1CNC(=O)C1CCN(c2nnc(C)c3c(C)n(-c4ccccc4)nc23)CC1	i
CCOC(=O)C1(Cc2ccccc2)CCCN(S(=O)(=O)c2cccs2)C1 (stereo not drawn)	-2%
COC(=O)c1scc(-c2ccc(C)cc2)c1S(=O)(=O)Nc1cccc(Cl)c1C	i
COCCCNC(=O)c1cnn(-c2ccc(F)cc2F)c1C1CCNCC1	-3%
Cc1ccc(C(=O)NC2CCN(c3cc(-c4ccccc4)[nH]n3)CC2)s1	i
C[S+](=O)([O-])N1CCC(Cn2ccc3c(N4CCOCC4)nc(-c4cccc5[nH]ncc45)cc32)CC1	i
COc1ccc(CNC(=O)c2cc(-c3ccc(OC)cc3)nc3n[nH]c(-c4cccc([N+](=O)[O-])c4)c23)cc1	-9%
SMILES	Pf Dd2 growth
Fc1ccc(CCc2nc(C3CCOC3)no2)cc1F (stereo not drawn)	16%
COC1CCC12CCN(Cc1ccc(C#N)cc1)CC2 (stereo not drawn)	i
COCC(=O)NC[C@H]1OC[C@@H](NCc2ccc(F)cc2)[C@@H]1O	14µM*
Cn1ncc2c(C(=O)N3CCC(C#N)CC3)cc(-c3cccnc3)nc21	4%
O=c1c2cn[nH]c2nc(SCc2cccc(Br)c2)n1-c1ccc(Cl)cc1	9%
O=C1CCCN1CC1CCN(C(=O)c2ccc(N3CC[C@@H](O)C3)nc2)CC1	1%
CC(=O)N1CCN(Cc2nc3c(n2Cc2ccccc2)C(=O)N(Cc2cccc(Cl)c2)CCN3)CC1	-14%
Cc1ccnc(NC(=O)C2c3ccccc3C(=O)N(CC(C)C)C23CCCC3)c1 (stereo not drawn)	5µM*
O=C(Cc1ccc(F)cc1)N1CCC(c2nn(-c3ccc(Cl)cc3)c(=O)[nH]2)CC1	i
C[C@]1(CO)[C@H]2Cc3sc(NC(=O)c4ccc(F)cc4)nc3[C@@H](CC(=O)N3CCCCC3)[C@]2(C)CC[C@H]1O	i
Cc1nc(NCCN2CCC(O)CC2)cc(C2CC(O)C2)n1 (stereo not drawn)	-4%
O=C(CCn1cnc2ccccc21)N1CCn2nc(Cc3ccccc3)cc2C1	-15%
Cc1c(C(=O)OC2CCCCCC2)[nH]c2c1C(=O)CC(c1ccc(Cl)cc1)C2 (stereo not drawn)	-9%
CC(=O)Nc1cccc(C(=O)Nc2cccc(-c3nnc4n3CCCC4)c2)c1	-5%
CCc1nc2c(c(-c3ccc(Cl)cc3)n1)CN(Cc1ccc(C)cc1)CC2	-17%
Cc1ccc(-c2nnc(Nc3ccc(OC(F)(F)Cl)cc3)c3ccccc23)cc1S(=O)(=O)NC(C)(C)CO	13µM*
Cc1ccc(S(=O)(=O)N2CCCC(Cn3c(C)nc4cccnc43)C2)cc1Cl (stereo not drawn)	7.1µM*
CCc1ccc(C2c3c(-c4ccccc4O)n[nH]c3C(=O)N2Cc2ccncc2)cc1 (stereo not drawn)	8.9µM*
O=C(CCC1N=C2c3ccccc3N=C(SCc3ccc(Cl)cc3)N2C1=O)NCc1cccs1 (stereo not drawn)	57%
Cn1cccc1C(=O)C(=O)N1CCN(c2cccc(Cl)c2)C(=O)C1	-13%
Cc1oc(C(O)c2cccc(O)c2)nc1C(=O)Nc1ccc(N2CCOCC2)cc1 (stereo not drawn)	i
Cc1ccc(NC(=O)CC2CCCN(c3cnn(CC4CC4)c(=O)c3)C2)cc1C (stereo not drawn)	i
CCOc1ccccc1CN1CCN(S(=O)(=O)c2ccccc2)CC1	12%
Cn1ccnc1CN1CCCC(CCc2ccccc2)C1 (stereo not drawn)	11µM*
Cc1cccc(CCNC(=O)CN(c2ccc(C(C)C)cc2)S(=O)(=O)c2c(C)nn(C)c2C)c1	10µM*
SMILES	Pf Dd2 growth
COc1cccc(CC(=O)N2CCC(c3n[nH]c(=O)n3Cc3ccc(F)cc3)CC2)c1	-4%
CCc1noc(-c2cn(C3CCN(C(=O)c4ccc(C(C)(C)C)cc4)C3)nn2)n1 (stereo not drawn)	-6%
COc1ccc(-c2cc3c(c(OC)c2)OCCNC3)nn1	-9%
COc1ccc(NC(C)=O)cc1NC(=O)CC[C@H]1NC(=O)c2ccccc2NC1=O	-12%
Cc1cccc(-c2[nH]ncc2CN)c1	-12%
COc1cccc(-c2cc(C(=O)Nc3ccc(Br)c(C)c3)[nH]n2)c1	-26%
Cc1ccc(C(=O)N2CCC(Cn3c(C)cnc3C3CCC3)CC2)cn1	-8%
CCC1c2nccn2CCCN1C(=O)Cc1ccc(OC)cc1 (stereo not drawn)	7.1µM*
O=C1NCCOCCCN(S(=O)(=O)c2cccs2)[C@H]2CCCC[C@@H]12	16%
CC(C)C[C@@H]1N[C@H](C(=O)NCCN(C)C)Cc2cn(Cc3ccncc3)c3cccc1c23	13µM*
COc1ccc(OC)c(S(=O)(=O)Nc2nc3c(s2)C[C@]2(C)CC[C@@H]4[C@H](OC(=O)[C@H]4C)[C@H]2[C@@H]3C)c1	-18%
Cc1ccc(CNC(=O)Cn2c(=O)n(Cc3ccccc3)c(=O)c3sc4ccccc4c32)cc1	42%
COc1ccc(CNC(=O)C[C@@H]2C[C@@H](C(C)C)[C@H](CNC(=O)c3ccc(NC(C)=O)cc3)C=C2C)cc1	-14%
O=C(c1ccn[nH]1)N1CC[C@@H]2[C@@H](CCC(=O)N2CCc2cnc[nH]2)C1	-3%
O=C(NCCc1cccnc1)c1cc2n(n1)CC(c1ccc(Br)cc1)OC2 (stereo not drawn)	-15%
O=C(Nc1cccc(-c2nnc3n2CCCC3)c1)c1nccc2ccccc12	4.5µM*
CCOC(=O)c1cccc(NC(=O)c2ccc3nc(C(C)C)oc3c2)c1	i
COc1cc(-c2cc(C)c3c(OC)ccc(OC)c3n2)cc2c1OCCNC2	11µM*
O=C1CCN(C2CCOCC2)CCCC(c2nc(-c3cccnc3)no2)CCN1 (stereo not drawn)	-1%
CCC(=O)NCC12CCCC=C1NC(=O)CC2 (stereo not drawn)	38%
COc1ccccc1N1CCN(CC[C@H]2CN(C(=O)NC(C)C)CC[C@H]2CC(=O)O)CC1	3%
CCCOc1ccc(OCCN2CCN(C)C3(CCNC(=O)CC3)C2)cc1 (stereo not drawn)	i
